Assay outcomes: PubChem, National Center for Advancing Translational Sciences (NCATS)
Sm TGR inh: qHTS Assay for the Inhibitors of Schistosoma Mansoni Peroxiredoxins; Schistosoma mansoni thioredoxin glutathione reductase (TGR), Q962Y6; purified TGR, DTNB reduction, TNB absorbance 405 nm; Potency, µM (highest dose often 114 µM), for the others: at the top dose activity change, negative = inhibition, most hits filed as inhibitors; 360,000 compounds, 3% hits; AID 485364, 2010; further: nearly all actives have a fitted effect of over 60% in size
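Kinetic colorimetric format: TGR-catalysed, NADPH-driven DTNB reduction monitored via TNB absorbance. Enzyme dispensed at 20 nM; compound exposure 15 min at room temperature before reaction start.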
AmpC no deterg: qHTS Inhibitors of AmpC Beta-Lactamase (assay without detergent); P00811; AmpC nitrocefin hydrolysis, absorbance 480 nm, 0.0001% Triton; Potency, µM (doses to about 57.1 µM), without a hit: top-dose activity change, negative = inhibition, usual class: inhibitors; 330,000 compounds, 0.52% hits;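 further: plate controls were no compound for no effect and no enzyme for full effect; nearly all actives have a fitted effect of over 20% in size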
Target sequence (P00811 whole entry, looked up): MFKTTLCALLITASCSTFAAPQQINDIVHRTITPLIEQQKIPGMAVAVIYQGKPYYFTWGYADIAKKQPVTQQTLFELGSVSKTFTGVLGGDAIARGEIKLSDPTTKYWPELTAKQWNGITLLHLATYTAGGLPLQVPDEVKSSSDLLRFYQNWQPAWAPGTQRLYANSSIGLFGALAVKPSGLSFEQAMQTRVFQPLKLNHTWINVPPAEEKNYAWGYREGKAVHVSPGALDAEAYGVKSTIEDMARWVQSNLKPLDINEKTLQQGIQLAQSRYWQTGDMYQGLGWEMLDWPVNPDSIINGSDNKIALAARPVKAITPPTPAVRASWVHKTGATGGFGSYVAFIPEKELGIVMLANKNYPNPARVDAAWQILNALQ
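AmpC (5.3 nM in the dispensed reagent) in 20 mM phosphate pH 7.0 with 0.01% (detergent screen) or 0.0001% Triton X-100 was preincubated with compounds for 15 min at room temperature. Nitrocefin was then added from an 800 uM solution, and hydrolysis was followed at 480 nm.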
AmpC inh detg: qHTS Inhibitors of AmpC Beta-Lactamase (assay with detergent) | P00811 | AmpC hydrolysis of nitrocefin, absorbance 480 nm, 0.01% Triton | Potency, µM (top dose mostly 114 µM), for the others: at the highest dose activity change, negative = inhibition, hits mostly inhibitors | 370,000 compounds, 0.041% hits | AID 485294, 2010;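 further: 0% = no-compound wells and -100% = no-enzyme wells; nearly all actives have a fitted effect of over 25% in size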
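20 mM phosphate pH 7.0 + 0.01% (detergent screen) or 0.0001% Triton X-100; 5.3 nM AmpC reagent; cpd preinc 15 min RT; nitrocefin (800 uM stock) to start; A480 q20 s × 4 min; Activity was normalised to no-enzyme and no-compound control wells.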
* hit, by the source's call; ? = inconclusive; / = not tested or not shown; [ ] = remark or other dose. Compounds with a hit are over-represented: about 3.3% of the library has one in this group of screens. The call rests on the fitted dose curve; in most records, active means well fitted curve in the direction sought with a large enough effect; inconclusive means small, poorly fitted or top-dose-only effect, or another doubt; inactive means no such curve, though single readings can be large; an effect the other way counts as inactive or inconclusive. Unless noted, on the % scale 0 is the no-effect control and ±100 the full control effect; potency means the concentration at half of the fitted maximal effect.

SMILES	Sm TGR inh	AmpC no deterg	AmpC inh detg
CC(=O)N1CCN(S(=O)(=O)c2cccc(C(=O)N(C)Cc3ccc(C)o3)c2)CC1	40µM*	143%	?
CSc1ccc(CN2CCC(n3nccc3NC(=O)c3ccccc3C)CC2)cc1	0%	74%	?
COc1ccccc1C1=NOC(C)(c2nnc(Cc3ccccc3)o2)C1 (stereo unspecified)	1%	-6%	?
CCOC(=O)N1CCN(Cc2ccccn2)CC1	2%	/	-2%
CCCSC1=C(C#N)C(c2cccs2)C(C(=O)Nc2ccccc2)=C(C)N1 (stereo unspecified)	35µM*	-46%	-14%
COc1ccc(NC(=O)c2ccco2)cc1NC(=O)c1cccc(C)c1OC	-4%	/	3%
COc1ccc(NC(=O)CCS(=O)(=O)c2nc(-c3cccs3)cc(C(F)(F)F)n2)cc1	20µM*	/	-4%
CC[C@]12c3[nH]c4ccc(Cl)cc4c3CCN1C(=O)[C@@H](CC(=O)NC/C=C(\C)CCC=C(C)C)C[C@@H]2C(=O)N1CCN(C(=O)C2CC2)CC1	/	243%	/
O=[N+]([O-])c1ccccc1S(=O)(=O)Nc1ccc(S(=O)(=O)N2CCOCC2)cc1	-15%	-17%	-7%
CCCn1c(SCC(=O)N(C)CC(=O)Nc2ccc(Cl)cc2)n[nH]c1=O	0%	-5%	7%
Cc1ccc(C(=O)N[C@@H](C)CN2C3=NC[C@H](C(C)C)N3C[C@H]2Cc2ccc(O)cc2)cc1Br	8.9µM*	-4%	3%
COc1ccc(C(=O)NC(=S)NCc2cccnc2)cc1Br	-35%	-13%[2.29 µM]	0%
Cc1ccsc1C(=O)NCCc1ccc(S(N)(=O)=O)cc1	0%	-4%	0%
O=C(COC(=O)C1CCCCC1C(=O)N1CCc2ccccc21)NCc1ccco1 (stereo unspecified)	25µM*	29%	?
Cc1ccccc1Cn1c2ccccc2c2cnn(CC(=O)NCC(C)c3ccccc3)c(=O)c21 (stereo unspecified)	0%	/	24%
CC1CCN(C(=O)COc2ccc(S(=O)(=O)N3CCOCC3)cc2)CC1	-1%	-14%	-6%
CCn1c(SCC(=O)NNC(=O)c2ccccc2)nnc1-c1ccco1	-3%	-13%	4%
CC(C)c1nc2sc3c(SCC(=O)NCc4ccco4)ncnc3c2c2c1CCC2	25µM*	30%	-3%
OCCN1CCN(CC/C=C2/c3ccccc3Sc3ccc(Cl)cc32)CC1	-15%	227%	-8%
Cc1ccc(S(=O)(=O)N2CCC[C@H]2C(=O)NCc2ccccc2Cl)cc1	/	-7%	/
O=C(CNc1ccc(Cl)cc1)c1ccc(Br)cc1	-3%	-28%	-13%
COC(=O)c1cc2c([nH]c3ccccc32)c(C)n1	1%	67%	-12%
COc1cc2c(-c3ccccc3Cl)nc3c(c(C)nn3-c3ccccc3)c2cc1OC	4%	/	13%
COc1cccc(CN(C(=O)c2ccc([N+](=O)[O-])cc2)C2CCS(=O)(=O)C2)c1 (stereo unspecified)	4%	8%	-2%
Cc1cc(C)n(C(=O)CSc2nc3ccccc3o2)n1	-2%	-4%	28µM*
SMILES	Sm TGR inh	AmpC no deterg	AmpC inh detg
Cc1c(Cl)c(C(F)F)nn1CC(=O)NC1C(=O)N2C(C(=O)O)=C(CSc3nnnn3C)CSC12 (stereo unspecified)	4µM*	-26%	-1%
Cc1cccc(NC(=O)C2CCCC2)c1	-11%	0%	?
O=C(NCc1ccc(F)cc1)c1ccc(CS(=O)(=O)Cc2ccccc2F)o1	40µM*	-9%	?
CC(C)(C)c1cc(NS(=O)(=O)c2ccc(Br)s2)no1	-2%	-26%	-5%
O=C(Nc1ccc(Cl)cc1)C1C2C=CC3(O2)C1C(=O)N(CCCN1CCCCC1)C3C(=O)NC1CCCCC1 (stereo unspecified)	-2%	-9%	-10%
CC(=O)N1CCc2cc(C(=O)CN3CCC(C)CC3)ccc21	28µM*	65%	-7%
CSc1nc(N)c(NC(=O)c2ccc(Br)o2)c(=O)[nH]1	5%	2%	0%
CCOC(=O)C1(CCOc2ccccc2)CCN(Cc2ccc(OC)c(O)c2)CC1	-1%	34%	-7%
CCc1nnc(NC(=O)c2nc3nc(C)cc(C)n3n2)s1	3%	1%	6%
O=C(NCCc1cccs1)c1ccc(CS(=O)Cc2ccc(Cl)cc2)o1 (stereo unspecified)	45µM*	23%	1%
O=C(NCc1ccccc1)C1=C[C@H](c2ccc(Br)cc2)C[C@H](OCc2ccc(CO)cc2)O1	-13%	-10%	-5%
COc1ccccc1NC(=O)C1=C(C)Nc2nnnn2C1c1ccccc1OC (stereo unspecified)	-4%	-13%	?
Nc1ccc(Br)c2c1C(=O)c1ccccc1C2=O	13µM*	-45%	-1%
COc1ccccc1N(C)S(=O)(=O)c1ccc(C(=O)OCC(=O)NCc2ccco2)cc1	1%	-3%	?
COCCOC(=O)c1nccnc1C(=O)Nc1ccc(S(=O)(=O)N2CCOCC2)cc1	3%	6%	-1%
CN1CCN(C(=O)C2=C[C@H](c3ccc(Br)cc3)C[C@H](OCCCCO)O2)CC1	22µM*	93%	11%
O=C(Nc1cc(S(=O)(=O)N2CCCCC2)ccc1N1CCOCC1)c1ccc(C(F)(F)F)cc1	0%	68%	4%
Cc1[nH]n(-c2ccccc2)c(=S)c1C=Nc1cccc([N+](=O)[O-])c1	79µM*	-26%	?
Cc1ccccc1NC(=O)C(=O)NCC1(c2ccccc2)CCCC1	9%	/	11%
O=C(N/N=C(\CC(=O)c1cccs1)C(F)(F)F)c1cccnc1	?	-4%	6%
COc1ccc(-c2nc3oc4cc(OC)ccc4c(=O)c3c(=O)n2Cc2ccco2)cc1	20µM*	0%	5%
CCc1cc(=O)n2c([nH]c3ccccc32)c1C#N	-17%	-12%	-3%
COc1cccc(-c2nc(CS(=O)(=O)CC(=O)NC3CCCCC3C)c(C)o2)c1 (stereo unspecified)	40µM*	56%	?
Cc1ccc(C2C(C(=O)c3sc(C)nc3C)=C(O)C(=O)N2CCN(C)C)o1 (stereo unspecified)	45µM*	2%	-3%
CN(CCOc1ccccc1)C(=S)Nc1ccc(OC(F)F)cc1	-1%	-14%	-11%
SMILES	Sm TGR inh	AmpC no deterg	AmpC inh detg
O=C1NC(=Nc2ccccc2)S/C1=C\C=C\c1ccco1	11µM*	14µM*	-2%
O=C(NCCCO)c1ccc2nc(-c3ccco3)c(-c3ccco3)nc2c1	2.5µM*	-39%[11.4 µM]	-14%
CCC(=O)c1cc(-c2nc3ccccc3n2C)n(C)c1	-7%	?	2%
C=CCNC(=O)N1CCCC(C(=O)c2cccc(OC(C)C)c2)C1 (stereo unspecified)	5%	92%	-6%
O=C(O)c1cccc2c1C(=O)c1ccc(-c3ccc(Cl)c(C(F)(F)F)c3)cc1S2(=O)=O	-29%	-15%	5%
Cc1cccc(C(=O)OCC(=O)NC(=O)Cc2ccccc2)c1O	4%	-23%	1%
O=C1OC(c2ccc(F)cc2)=C/C1=C\c1ccc(O)cc1	13µM*	-37%	0%
